What was measured:
Experiment in all cases: DAPPL (digital affinity profiling via proximity ligation, sequencing); 10 mM Tris-HCl pH 7.5, 50 mM NaCl, 1 mM DTT, 4% glycerol, room temperature, 30 min; GST-TFs on glutathione beads, 16-mer random dsDNA library, 0.1% formaldehyde crosslink after washing; high values mean tight binding
Settings in all cases: protein: recombinant; tags: N-terminal GST; dsDNA, one strand shown
ERF = target: T1, ERF (Homo sapiens, UniProt P50548 1-548)
T1 sequence: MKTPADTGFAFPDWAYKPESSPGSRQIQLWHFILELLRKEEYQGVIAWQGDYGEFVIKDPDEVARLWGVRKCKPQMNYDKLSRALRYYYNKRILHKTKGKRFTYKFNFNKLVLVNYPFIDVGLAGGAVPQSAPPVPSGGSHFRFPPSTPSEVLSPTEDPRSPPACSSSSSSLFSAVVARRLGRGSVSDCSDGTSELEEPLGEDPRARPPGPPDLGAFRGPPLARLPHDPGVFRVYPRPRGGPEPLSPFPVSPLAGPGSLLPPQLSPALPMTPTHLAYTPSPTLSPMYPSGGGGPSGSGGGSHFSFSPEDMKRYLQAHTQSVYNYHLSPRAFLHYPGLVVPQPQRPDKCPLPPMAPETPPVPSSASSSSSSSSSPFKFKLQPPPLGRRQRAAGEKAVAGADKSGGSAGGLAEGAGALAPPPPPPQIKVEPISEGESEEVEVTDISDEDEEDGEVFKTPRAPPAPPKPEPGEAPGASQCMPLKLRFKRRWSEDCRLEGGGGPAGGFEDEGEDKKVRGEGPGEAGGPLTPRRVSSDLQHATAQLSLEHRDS
Summary of the method: (§1)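 Beads coated with glutathione captured GST-fused human transcription factors that had been expressed in yeast, and the factors were then given DNA barcodes and pooled with a tag-only sample. The pools were incubated with 200 nmole of a random double-stranded 16-mer DNA library in Tris/NaCl/DTT/glycerol buffer for 30 min at room temperature, washed, crosslinked with 0.1% formaldehyde and proximity-ligated with BsaI/T4 ligase at 37 °C for 1 h. PCR amplification and Illumina NextSeq500 sequencing came last. Binding signal is each hexamer's read frequency for a factor divided by its frequency for the tag-only sample.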

ETV3L = target: T2, ETV3L (Homo sapiens, UniProt Q6ZN32 1-361)
T2 sequence: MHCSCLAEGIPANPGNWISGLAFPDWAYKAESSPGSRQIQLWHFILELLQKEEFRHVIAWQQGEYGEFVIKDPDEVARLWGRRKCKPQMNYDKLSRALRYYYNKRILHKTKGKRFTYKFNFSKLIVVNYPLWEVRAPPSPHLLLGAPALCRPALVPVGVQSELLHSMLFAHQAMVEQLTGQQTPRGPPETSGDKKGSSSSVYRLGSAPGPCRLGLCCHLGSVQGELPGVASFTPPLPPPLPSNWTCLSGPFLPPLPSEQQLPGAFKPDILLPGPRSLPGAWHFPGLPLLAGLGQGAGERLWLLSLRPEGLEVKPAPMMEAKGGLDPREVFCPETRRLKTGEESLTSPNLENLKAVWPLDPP
Summary of the method: as §1

ETS2 = target: T3, ETS2 (Homo sapiens, UniProt P15036 1-469)
T3 sequence: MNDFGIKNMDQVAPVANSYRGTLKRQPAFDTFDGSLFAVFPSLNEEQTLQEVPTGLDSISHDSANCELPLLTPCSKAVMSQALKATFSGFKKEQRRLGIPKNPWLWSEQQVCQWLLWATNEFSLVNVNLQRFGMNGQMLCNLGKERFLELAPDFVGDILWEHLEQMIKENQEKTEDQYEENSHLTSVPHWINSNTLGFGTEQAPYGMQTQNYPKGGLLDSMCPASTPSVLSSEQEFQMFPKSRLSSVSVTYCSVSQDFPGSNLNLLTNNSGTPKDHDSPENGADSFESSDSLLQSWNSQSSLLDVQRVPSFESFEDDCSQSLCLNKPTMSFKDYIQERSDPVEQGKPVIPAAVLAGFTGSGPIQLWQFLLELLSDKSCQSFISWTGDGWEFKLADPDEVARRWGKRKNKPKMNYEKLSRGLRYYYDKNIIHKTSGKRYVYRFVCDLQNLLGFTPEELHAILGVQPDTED
Summary of the method: as §1

SPDEF = target: T4, SPDEF (Homo sapiens, UniProt O95238 1-335)
T4 sequence: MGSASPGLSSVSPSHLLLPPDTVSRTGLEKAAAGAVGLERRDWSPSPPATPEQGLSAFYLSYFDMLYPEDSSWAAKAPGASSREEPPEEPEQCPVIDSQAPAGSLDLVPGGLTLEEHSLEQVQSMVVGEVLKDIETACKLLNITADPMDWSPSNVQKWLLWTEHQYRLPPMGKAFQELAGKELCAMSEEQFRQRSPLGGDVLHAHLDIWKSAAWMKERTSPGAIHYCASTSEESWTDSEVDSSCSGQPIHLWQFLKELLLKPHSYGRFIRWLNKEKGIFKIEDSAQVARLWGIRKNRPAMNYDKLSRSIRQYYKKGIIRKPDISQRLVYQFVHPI
Summary of the method: as §1

ETV7 = target: T5, ETV7 (Homo sapiens, UniProt Q9Y603 1-341)
T5 sequence: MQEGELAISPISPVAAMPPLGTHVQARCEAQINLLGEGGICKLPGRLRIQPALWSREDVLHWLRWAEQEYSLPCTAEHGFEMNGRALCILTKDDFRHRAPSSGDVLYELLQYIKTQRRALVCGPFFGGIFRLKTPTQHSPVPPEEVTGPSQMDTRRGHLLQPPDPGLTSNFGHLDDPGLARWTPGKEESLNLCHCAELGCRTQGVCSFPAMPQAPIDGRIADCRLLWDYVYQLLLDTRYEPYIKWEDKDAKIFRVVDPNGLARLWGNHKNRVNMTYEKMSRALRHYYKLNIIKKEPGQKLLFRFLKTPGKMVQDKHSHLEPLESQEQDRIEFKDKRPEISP
Summary of the method: as §1

ELF5 = target: T6, ELF5 (Homo sapiens, UniProt Q9UKW6-2 1-255)
T6 sequence: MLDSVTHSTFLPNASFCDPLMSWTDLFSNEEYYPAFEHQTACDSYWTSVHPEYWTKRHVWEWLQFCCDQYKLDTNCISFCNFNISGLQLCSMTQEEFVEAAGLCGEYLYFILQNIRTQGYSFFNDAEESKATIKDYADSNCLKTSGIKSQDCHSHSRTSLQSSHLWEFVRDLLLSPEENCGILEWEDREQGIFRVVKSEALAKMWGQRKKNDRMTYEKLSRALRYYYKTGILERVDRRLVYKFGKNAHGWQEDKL
Summary of the method: as §1

ETV3 = target: T7, ETV3 (Homo sapiens, UniProt P41162-2 1-143)
T7 sequence: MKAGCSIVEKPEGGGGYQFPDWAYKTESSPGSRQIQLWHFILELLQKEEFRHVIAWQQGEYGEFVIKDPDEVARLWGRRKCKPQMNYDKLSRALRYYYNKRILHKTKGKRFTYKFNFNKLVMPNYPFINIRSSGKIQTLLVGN
Summary of the method: as §1

ETV6 = ETV6 (Homo sapiens, UniProt P41212 1-452)
Summary of the method: as §1

Chain of ETV6 (P41212 whole entry): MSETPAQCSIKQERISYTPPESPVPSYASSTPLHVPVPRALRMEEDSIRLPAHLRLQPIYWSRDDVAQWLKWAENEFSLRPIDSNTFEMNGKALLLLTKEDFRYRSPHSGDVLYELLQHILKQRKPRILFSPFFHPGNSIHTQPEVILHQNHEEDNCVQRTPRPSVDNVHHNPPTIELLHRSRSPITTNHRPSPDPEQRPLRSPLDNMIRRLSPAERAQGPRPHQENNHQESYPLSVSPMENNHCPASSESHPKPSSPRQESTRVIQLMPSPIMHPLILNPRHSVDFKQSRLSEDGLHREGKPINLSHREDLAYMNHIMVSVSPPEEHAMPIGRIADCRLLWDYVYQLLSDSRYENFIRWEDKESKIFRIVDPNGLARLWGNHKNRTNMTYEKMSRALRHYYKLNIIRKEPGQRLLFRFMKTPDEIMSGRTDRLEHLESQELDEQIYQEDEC

Row | Sequence | binding signal (ERF) | binding signal (ETV3L) | binding signal (ETS2) | binding signal (SPDEF) | binding signal (ETV7) | binding signal (ELF5) | binding signal (ETV3) | binding signal (ETV6)
1 | ACATTC | 1.42 fold enrichment (6-mer frequency, TF over GST control) | 1.3 fold enrichment (6-mer frequency, TF over GST control) | 1.3 fold enrichment (6-mer frequency, TF over GST control) | 1.27 fold enrichment (6-mer frequency, TF over GST control) | 1.31 fold enrichment (6-mer frequency, TF over GST control) | 1.36 fold enrichment (6-mer frequency, TF over GST control) | 1.31 fold enrichment (6-mer frequency, TF over GST control) | 1.4 fold enrichment (6-mer frequency, TF over GST control)
2 | TTCGAT | 1.4 fold enrichment (6-mer frequency, TF over GST control) | 1.33 fold enrichment (6-mer frequency, TF over GST control) | 1.33 fold enrichment (6-mer frequency, TF over GST control) | 1.18 fold enrichment (6-mer frequency, TF over GST control) | 1.22 fold enrichment (6-mer frequency, TF over GST control) | 1.2 fold enrichment (6-mer frequency, TF over GST control) | 1.24 fold enrichment (6-mer frequency, TF over GST control) | 1.14 fold enrichment (6-mer frequency, TF over GST control)
3 | TCTGTG | 1.15 fold enrichment (6-mer frequency, TF over GST control) | 1.2 fold enrichment (6-mer frequency, TF over GST control) | 1.13 fold enrichment (6-mer frequency, TF over GST control) | 1.06 fold enrichment (6-mer frequency, TF over GST control) | 1.26 fold enrichment (6-mer frequency, TF over GST control) | 1.04 fold enrichment (6-mer frequency, TF over GST control) | 1.04 fold enrichment (6-mer frequency, TF over GST control) | 1.07 fold enrichment (6-mer frequency, TF over GST control)
4 | GATATC | 1.56 fold enrichment (6-mer frequency, TF over GST control) | 1.46 fold enrichment (6-mer frequency, TF over GST control) | 1.49 fold enrichment (6-mer frequency, TF over GST control) | 1.92 fold enrichment (6-mer frequency, TF over GST control) | 1.34 fold enrichment (6-mer frequency, TF over GST control) | 1.74 fold enrichment (6-mer frequency, TF over GST control) | 1.61 fold enrichment (6-mer frequency, TF over GST control) | 1.51 fold enrichment (6-mer frequency, TF over GST control)
5 | TTACCG | 1.05 fold enrichment (6-mer frequency, TF over GST control) | 1.03 fold enrichment (6-mer frequency, TF over GST control) | 1.19 fold enrichment (6-mer frequency, TF over GST control) | 1.21 fold enrichment (6-mer frequency, TF over GST control) | 1.17 fold enrichment (6-mer frequency, TF over GST control) | 1.3 fold enrichment (6-mer frequency, TF over GST control) | 1.23 fold enrichment (6-mer frequency, TF over GST control) | 1.25 fold enrichment (6-mer frequency, TF over GST control)
6 | ACAACC | 1.19 fold enrichment (6-mer frequency, TF over GST control) | 1.17 fold enrichment (6-mer frequency, TF over GST control) | 1.26 fold enrichment (6-mer frequency, TF over GST control) | 1.28 fold enrichment (6-mer frequency, TF over GST control) | 1.18 fold enrichment (6-mer frequency, TF over GST control) | 1.22 fold enrichment (6-mer frequency, TF over GST control) | 1.29 fold enrichment (6-mer frequency, TF over GST control) | 1.28 fold enrichment (6-mer frequency, TF over GST control)
7 | AAGGAA | 1.23 fold enrichment (6-mer frequency, TF over GST control) | 1.3 fold enrichment (6-mer frequency, TF over GST control) | 1.34 fold enrichment (6-mer frequency, TF over GST control) | 1.22 fold enrichment (6-mer frequency, TF over GST control) | 1.28 fold enrichment (6-mer frequency, TF over GST control) | 2.15 fold enrichment (6-mer frequency, TF over GST control) | 1.37 fold enrichment (6-mer frequency, TF over GST control) | 1.41 fold enrichment (6-mer frequency, TF over GST control)
8 | TCTCAT | 1.26 fold enrichment (6-mer frequency, TF over GST control) | 1.32 fold enrichment (6-mer frequency, TF over GST control) | 1.26 fold enrichment (6-mer frequency, TF over GST control) | 1.33 fold enrichment (6-mer frequency, TF over GST control) | 1.11 fold enrichment (6-mer frequency, TF over GST control) | 1.24 fold enrichment (6-mer frequency, TF over GST control) | 1.37 fold enrichment (6-mer frequency, TF over GST control) | 1.14 fold enrichment (6-mer frequency, TF over GST control)

Reference: article PMC7862700, “An all-to-all approach to the identification of sequence-specific readers for epigenetic DNA modifications on cytosine”
